TTR transcr act = TTR transcription activation, primary screen. SH-SY5Y TTR promoter Gaussia luciferase, luminescence; 100% = recombinant luciferase protein wells. activation, % at 16.7 µM. 92,000 compounds, 1.3% hits. AID 1117267;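 active = activation above the mean of all tested compounds plus 3 SD, cut at about 9.5% in these data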;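 note: cells exposed to compounds for one day before reading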
HuH7 TTR inh = decreases TTR transcription in HuH7 cells in activator counter-screen. inhibition, % at 16.7 µM. 1,100 compounds, 4% hits. shares compounds with TTR transcr act. HuH7 TTR promoter-Gaussia luciferase reporter, luminescence. AID 1117279;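 active = average inhibition above the solvent-only control wells' mean plus 3 SD, cut at about 15% in these data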;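 note: inhibitors lower well luminescence so higher value means more inhibition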
TTR up confirm = human TTR transcription activation, confirmation; 1,100 tested, under 10 active; shares compounds with TTR transcr act; AID 1117280; SHSY5Y TTR promoter Gaussia luciferase, luminescence; 100% = purified Lucia enzyme wells, no cells; activation, % at 16.7 µM;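 active = mean activation above a set limit taken from the earlier primary screen, cut at about 11% in these data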
Large screens that a line does not name were inactive (follow-up assays come after a bar, where shown). The full list was thinned out, with hits kept by preference.

O=C(Nc1ccc(Cl)cc1)NN1CCCCCC1	TTR transcr act 17 | HuH7 TTR inh inactive | TTR up confirm inactive
COc1cc(CNCc2ccccn2)ccc1OCc1ccccc1Cl	none
CC(=O)C1C(C)CC2C3CCC4CC(=O)CCC4(C)C3CCC21C (stereo unspecified)	none
CCOC(=O)c1cnn(-c2ccccc2)c1NC(=O)c1ccccc1	none
CCCCOc1ccc(C(=O)NC2CCCCN(Cc3ccc(Cl)cc3)C2=O)cc1 (stereo unspecified)	none
Cc1cccc(C(=O)Nc2nc3ncccn3c2-c2ccc(C(F)(F)F)cc2)c1	none
CC(=O)OC12CCCN(C1)/C(=C/c1cccc(Cl)c1)C2 (stereo unspecified)	none
Cc1csc(SCC(=O)NC23CC4CC(CC(C4)C2)C3)n1	TTR transcr act 11 | HuH7 TTR inh inactive | TTR up confirm inactive
CNc1ccc(/C=C(\C#N)C(=O)Nc2ccccn2)cc1[N+](=O)[O-]	TTR transcr act 23 | HuH7 TTR inh inactive | TTR up confirm inactive
CCOC(=O)C1=C(c2ccccc2)OC(N)=C(C#N)C1C1CCCCC1 (stereo unspecified)	none
CCOC(=O)CC[C@@]1(C(=O)OCC)C[C@@H](CC(=O)NCC23CC4CC(CC(C4)C2)C3)C(=O)N2CCCC=C21	none
CC(=O)c1cccc(N(CC(=O)Nc2ccc(S(=O)(=O)N3CCCC3)cc2)S(C)(=O)=O)c1	none
Oc1cccc(C(Nc2nccs2)c2ccc3cccnc3c2O)c1 (stereo unspecified)	none
CC(=O)Nc1sc2c(c1-c1cc3ccccc3o1)CCNC2	none
C/C(=N\NC(=O)C(N)=O)c1cccc([N+](=O)[O-])c1	none
CCN(C(=O)CSc1nnc(-c2ccc(F)cc2)c2ccccc12)C1CCS(=O)(=O)C1 (stereo unspecified)	none
O=C(COC(=O)c1ccc(O)cc1O)Nc1ccc2ccccc2c1	TTR transcr act 21 | HuH7 TTR inh inactive | TTR up confirm inactive
COc1ccc(CN2C(=O)COc3ccccc3C2c2nnnn2C2CCCCC2)cc1 (stereo unspecified)	none
CCOC(=O)[C@@H]1CSCCS(=O)(=O)N1C(=O)[C@H](CCSC)NC(=O)OC(C)(C)C	none
C[C@H]1C2CC(OC(=O)Nc3cccc(C(F)(F)F)c3)C(C2)[C@H]2CCCCN21 (stereo partly specified)	none
C=CC[C@@H](CC(=O)N[C@H](CO)Cc1ccccc1)C(=O)N[C@@H](COC(=O)[C@@H](CC=C)Cc1ccc(F)cc1)Cc1ccccc1	none
O=C(CSc1ccc(Cl)cc1)Nc1cccc(-c2nc3ncccc3o2)c1	none
Cc1onc(C(=O)N2CCN(C(c3ccccc3)c3ccccc3)CC2)c1Br	none
COc1cccc(NC(=O)Cc2cccs2)c1	none
COCC(C)NC(=O)Cn1c(SCc2ccccc2)nc2ccccc21 (stereo unspecified)	none
C[C@@H]1CCN(C2CC2)S(=O)(=O)c2ccc(N3CC[C@H](N(C)C)C3)cc2O1	none
COc1ccc(C(C)=O)cc1CSc1nnc2c(Cl)cc(Cl)cn12	none
O=C(COc1ccc(Br)cc1)Nc1ccc(S(=O)(=O)Nc2ccccn2)cc1	none
Cc1csc(SCC(=O)O)n1	none
CCN(C(=O)CSc1nnc(C)n1Cc1ccccc1)C1CCS(=O)(=O)C1 (stereo unspecified)	TTR transcr act 10 | HuH7 TTR inh inactive | TTR up confirm inactive
CC1CCCN(c2cccc3c2S(=O)(=O)N(Cc2cccc(Cl)c2)[C@@H](C)[C@H](c2ccccc2)O3)C1 (stereo partly specified)	none
O=C(CSc1nnc(CNC(=O)c2ccccc2)o1)Nc1ccc2c(c1)OCO2	none
CCS(=O)(=O)Nc1ccc(-c2nnc(SCC(=O)OC)o2)cc1	TTR transcr act 10.3 | HuH7 TTR inh inactive | TTR up confirm inactive
C=CCn1c(C)cc(C(=O)CSc2nnc3c(Cl)cc(Cl)cn23)c1C	TTR transcr act 22 | HuH7 TTR inh inactive | TTR up confirm inactive
O=C(Nc1ccc(F)cc1)OCCN1CCCC12CCC(c1ccccc1)CC2 (stereo unspecified)	none
COC(=O)[C@]12C[C@H](CC(=O)N3CCC(c4ccccc4)CC3)C(=O)N(Cc3ccccc3)C1=C[C@H](COCc1ccccc1)O[C@@H]2C	none
COc1cccc(NC(=O)N(C2CCCCC2)C(C)c2cccs2)c1 (stereo unspecified)	TTR transcr act 13.2 | HuH7 TTR inh inactive | TTR up confirm inactive
Cc1c(N(C)C(=O)C23CC4CC(CC(C4)C2)C3)c(=O)n(-c2ccccc2)n1C	none

Screens from PubChem.
